Seven compounds from PubChem BioAssay (NCATS) can be followed below.

Values without a mark were called inactive. Results filed as inconclusive are left out. Calls of active or inactive are those of the source. Unless noted, calls come from the whole dose curve; as a rule, active = well fitted curve in the direction sought with a large enough effect; inconclusive = small, poorly fitted or top-dose-only effect, or another doubt; inactive = no such curve, though single readings can be large; an effect the other way counts as inactive or inconclusive. Some results are limits rather than exact numbers.

The nature of assay [1]: AP1 Signaling Pathway (AID 357; active = well fitted curve in either direction with a large enough effect, not every such curve was filed as active;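 note: ME-180 reporter cells stimulated with EGF at its EC50 level; % is set by controls: 0 for no effect and ±100 for the full control effect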). The following applies: ME-180 AP-1-bla reporter, EGF-induced, beta-lactamase ratio, 5 h; at 7.69 µM (top of the series) unless noted. In outline: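 In this screen, ME-180 cells in Opti-MEM with 0.5% dialyzed FBS received EC50 EGF and compound titrations for 5 h. AP-1 reporter beta-lactamase was detected via CCF4 ratio, giving AC50 for positive and negative modulators.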

A short description of assay [2]: NFAT Signaling Pathway (AID 444; active = well fitted curve in either direction with a large enough effect, not every such curve was filed as active;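 note: carbachol stimulus at about its EC50 of 1 µM final; % is set by controls: 0 for no effect and ±100 for the full control effect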). The conditions noted are these: Jurkat NFAT-bla M1, carbachol, beta-lactamase ratio, 5 h; at 7.69 µM (top of the series) unless noted. In outline: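 Jurkat cells with NFAT-driven β-lactamase reporter and co-expressed M1 receptor, stimulated with carbachol (final 1 uM, ~EC50), compound titration, 5 h at 37 °C. CCF4 loaded 1 h at RT; 460/530 nm ratio gave %activity and AC50.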

The nature of assay [3]: Stat Signaling Pathway (AID 446; active = well fitted curve in either direction with a large enough effect, not every such curve was filed as active;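 note: ME-180 cervical cancer cells given 40 pM IL-6 alongside compound; SIE-controlled beta-lactamase reporter measured as 460/530 nm FRET emission ratio; % is set by controls: 0 for no effect and ±100 for the full control effect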). In outline:
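Reporter line: ME-180 cervical carcinoma, SIE-beta-lactamase. Treatment: compound with 40 pM IL-6, 5 hrs, 37 C, in low-serum OPTI-MEM with 10 mM HEPES pH 7.3. Detection: 460/530 nm fluorescence.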

The target in assay [4] is Glucocorticoid receptor (Homo sapiens) (UniProt P04150). The experiment in a line: GR-GFP Redistribution (AID 450;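 active = compounds whose dose series gives a full or clear partial fitted curve of increased nuclear translocation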; note: potency is the fitted concentration of half-maximal effect). The following applies: U2OS GR-GFP nuclear translocation, laser cytometry, 2 h.
Sequence of Glucocorticoid receptor (Homo sapiens) (P04150 whole entry, looked up): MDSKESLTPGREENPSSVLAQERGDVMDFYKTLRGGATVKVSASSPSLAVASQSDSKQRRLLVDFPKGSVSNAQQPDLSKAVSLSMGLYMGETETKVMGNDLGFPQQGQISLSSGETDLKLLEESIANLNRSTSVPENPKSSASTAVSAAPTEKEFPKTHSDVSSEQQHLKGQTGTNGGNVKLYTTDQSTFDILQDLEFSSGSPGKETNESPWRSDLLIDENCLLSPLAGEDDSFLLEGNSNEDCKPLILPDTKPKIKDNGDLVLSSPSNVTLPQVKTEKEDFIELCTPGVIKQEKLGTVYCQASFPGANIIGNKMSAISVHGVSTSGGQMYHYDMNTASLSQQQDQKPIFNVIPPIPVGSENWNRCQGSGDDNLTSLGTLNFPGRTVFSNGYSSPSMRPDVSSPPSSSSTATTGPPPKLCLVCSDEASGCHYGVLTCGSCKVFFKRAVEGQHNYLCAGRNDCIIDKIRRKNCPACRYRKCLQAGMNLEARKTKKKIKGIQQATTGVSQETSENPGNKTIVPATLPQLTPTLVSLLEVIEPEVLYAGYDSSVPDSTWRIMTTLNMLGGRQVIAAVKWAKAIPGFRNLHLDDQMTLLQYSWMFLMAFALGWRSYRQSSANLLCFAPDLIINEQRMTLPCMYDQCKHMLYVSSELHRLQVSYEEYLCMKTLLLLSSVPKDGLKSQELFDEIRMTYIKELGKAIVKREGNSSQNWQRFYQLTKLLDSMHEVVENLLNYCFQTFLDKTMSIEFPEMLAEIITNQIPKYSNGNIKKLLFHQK
For assay [5] the target is unchanged. Briefly: GR-EFC Redistribution (AID 451; calls by dose curve; note: potency is the fitted concentration of half-maximal effect). The following applies: CHO-K1 GR-EFC translocation, beta-gal luminescence, 2 h. In a few lines:
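CHO-K1 cells expressing nuclear EA and GR-ED fragments of b-gal; compounds titrated up to 46 uM final, 2 h at 37 C. GR nuclear translocation read as complemented b-gal luminescence after 1 h RT detection.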

For assay [6], the target named is Mitogen-activated protein kinase 10 (Mus musculus) (UniProt Q61831). Briefly: JNK3 AlphaScreen Assay (AID 530; active = well fitted curve in either direction with a large enough effect, not every such curve was filed as active;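 note: kinase came from lysate of stimulated human HepG2 cells; signal reports phosphorylation of biotinylated GST-cJun 1-79 at Ser73 with 10 µM ATP; % is set by controls: 0 for no effect and ±100 for the full control effect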). In outline:
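Pre-activated (IL-1β/TNFα) JNK3 in HepG2 lysates phosphorylates biotin-GST-cJun(1-79), 10 uM ATP; anti-phospho-cJun(Ser73) AlphaScreen read at room temperature, pH 7.6 Tris buffer. Compounds pre-incubated 15 min as titrations.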

For assay [7], the target named is Dual specificity protein kinase CLK4 (Homo sapiens) (UniProt Q9HAZ1). Briefly: qHTS Assay for Inhibitors of CDC-like Kinase 4 (Kinase-Glo Assay) (AID 1770). Note: nearly all actives have a fitted effect of over 65% in size. Note: potency is the fitted concentration of half-maximal effect. In outline: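 25 nM Clk4 with 100 uM RS repeat peptide and 1 uM ATP (final) in Tris pH7.5, 10 mM MgCl2, 4.5 h at room temperature. Remaining ATP measured by Kinase-Glo luciferase luminescence.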
Sequence of Dual specificity protein kinase CLK4 (Homo sapiens) (Q9HAZ1 whole entry, looked up): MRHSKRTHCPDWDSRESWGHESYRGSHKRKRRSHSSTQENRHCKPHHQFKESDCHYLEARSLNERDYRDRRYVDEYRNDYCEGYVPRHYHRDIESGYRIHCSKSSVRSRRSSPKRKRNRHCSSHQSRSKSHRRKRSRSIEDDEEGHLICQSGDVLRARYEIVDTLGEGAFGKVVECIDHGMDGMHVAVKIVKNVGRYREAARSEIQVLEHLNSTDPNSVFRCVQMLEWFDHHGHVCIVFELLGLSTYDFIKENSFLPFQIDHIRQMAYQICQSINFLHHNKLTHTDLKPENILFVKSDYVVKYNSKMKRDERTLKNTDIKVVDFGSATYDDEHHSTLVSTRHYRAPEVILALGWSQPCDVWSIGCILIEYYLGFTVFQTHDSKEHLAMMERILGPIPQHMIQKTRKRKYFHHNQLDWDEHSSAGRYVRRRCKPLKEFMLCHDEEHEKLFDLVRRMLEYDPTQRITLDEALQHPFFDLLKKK
For orientation: qHTS replaces the single test concentration by a dilution series.

For assay [8] the target is unchanged. Briefly: qHTS Assay for Inhibitors of CDC-like Kinase 4 (ADP-Glo Assay) (AID 1771). Note: nearly all actives have a fitted effect of over 70% in size. Note: potency is the fitted concentration of half-maximal effect. In a few lines:
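Luminescence from ADP-Glo reports ADP produced by 25 nM Clk4 acting on 100 uM RS repeat peptide with 1 uM ATP over 1 hr at room temperature; residual ATP is depleted before ADP is converted to ATP for detection.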

Assay [9] has as its target Lysosomal acid glucosylceramidase (Homo sapiens) (UniProt P04062). Briefly: Glucocerebrosidase-p2 (AID 348; in the data active = potency below about 10 µM; note: potency is the fitted concentration of half-maximal effect). The conditions noted are these: purified GBA, blue fluorogenic substrate, 40 min. In a few lines:
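Compounds titrated from 0.6 nM upwards against 0.2 nM enzyme in pH 5.9 citric acid/KH2PO4, taurocholate, tween-20; blue fluorogenic substrate 80 uM, 40 min room temperature, stopped and read Ex 365/Em 440 for AC50.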

Assay [10] addresses Cytochrome P450 1A2 (Homo sapiens) (UniProt P05177). Briefly: p450-cyp1a2 (AID 410; calls by dose curve; note: potency is the fitted concentration of half-maximal effect). In outline:
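Luminescent readout of luciferin formed from Luciferin-ME by human CYP1A2; data normalized against complete inhibition by 57 uM furafylline. Enzyme 20nM, substrate 100uM at Km, 100mM KPO4 buffer, 60 min reaction at room temperature.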

The target in assay [11] is Ubiquitin carboxyl-terminal hydrolase 1 (Homo sapiens) (UniProt O94782). Briefly: Inhibitors of USP1/UAF1: Pilot qHTS (AID 504865).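 Note: rhodamine fluorescence freed from ubiquitin-rhodamine substrate followed over time; top concentration of the series differs between compounds; % is set by controls: 0 for no effect and ±100 for the full control effect; nearly all actives have a fitted effect of over 35% in size.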 In a few lines: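 USP1/UAF1 complex at 1 nM preincubated 15 min at room temperature with compound, then Ub-Rho substrate added at 150 nM final. Fluorescence (480/540 nm) read kinetically in 50 mM HEPES pH 7.8, 0.5 mM EDTA, 1 mM TCEP, 0.1 mg/ml BSA, 0.01% Tween-20.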
Sequence of Ubiquitin carboxyl-terminal hydrolase 1 (Homo sapiens) (O94782 whole entry, looked up): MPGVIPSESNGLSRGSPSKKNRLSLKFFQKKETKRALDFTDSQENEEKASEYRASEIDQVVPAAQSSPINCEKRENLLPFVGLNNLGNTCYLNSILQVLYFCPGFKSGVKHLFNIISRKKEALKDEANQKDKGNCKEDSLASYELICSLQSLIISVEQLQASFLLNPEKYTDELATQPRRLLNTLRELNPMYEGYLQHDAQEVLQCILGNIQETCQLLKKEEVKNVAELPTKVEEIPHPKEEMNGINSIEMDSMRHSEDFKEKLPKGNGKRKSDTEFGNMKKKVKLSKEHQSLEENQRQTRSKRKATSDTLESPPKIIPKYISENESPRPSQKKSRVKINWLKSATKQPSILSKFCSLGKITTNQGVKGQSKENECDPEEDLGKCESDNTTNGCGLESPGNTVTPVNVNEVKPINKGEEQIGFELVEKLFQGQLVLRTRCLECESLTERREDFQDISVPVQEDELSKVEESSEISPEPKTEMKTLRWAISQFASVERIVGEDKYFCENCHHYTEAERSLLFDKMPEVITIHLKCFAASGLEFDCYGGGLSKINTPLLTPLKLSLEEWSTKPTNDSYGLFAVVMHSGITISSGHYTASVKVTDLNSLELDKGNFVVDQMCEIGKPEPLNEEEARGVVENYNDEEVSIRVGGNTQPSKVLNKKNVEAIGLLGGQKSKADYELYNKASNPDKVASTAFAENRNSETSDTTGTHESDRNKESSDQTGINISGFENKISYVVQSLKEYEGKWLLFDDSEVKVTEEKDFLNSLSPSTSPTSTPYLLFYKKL

Assay [12] has as its target 3',5'-cyclic-AMP phosphodiesterase 4B (Homo sapiens) (UniProt Q07343). Briefly: qHTS Assay for Inhibitors of PDE-IV (AID 607; active = well fitted activation curve with a large enough effect in the main read-out, with a control signal flat, not every such curve was filed as active; note: % of control where 0% means no effect). In outline:
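Cell-based read-out of cAMP via a modified cyclic nucleotide-gated channel and membrane potential dye (535/590 nm) in HEK293 cells expressing PDE4 endogenously. Compounds tested up to 22.9 uM final; 100 uM RO 20-1724 reference.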

The target in assay [13] is Cytochrome P450 3A4 (Homo sapiens) (UniProt P08684). Briefly: qHTS Assay for Activators of Cytochrome P450 3A4 (AID 885). Note: nearly all actives have a fitted effect of over 65% in size. In outline:
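Signal was normalized against complete inhibition by 57 uM ketoconazole. The reaction used 20nM CYP3A4 with 25uM Luciferin-PPXE, 10-min compound preincubation and a 60-min NADPH-supported step at RT.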

Assay [14] is described as follows: qHTS Assay for Identification of Small Molecule Agonists for Hypoxia Response Element Signaling Pathway (AID 914; active = well fitted activation curve with a large enough effect in the signal ratio, with a control signal flat, not every such curve was filed as active; the % refers to the signal ratio; note: potency is the fitted concentration of half-maximal effect). The conditions noted are these: ME-180 (cervical carcinoma) HRE-bla reporter, beta-lactamase ratio, CoCl2, 17 h; activation: active compounds read high. In outline:
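AC50 values come from titration-series %Activity, taken as the 460/530nm ratio of CCF4 fluorescence (excitation 405nm). CellSensor HRE-bla ME-180 cells were treated 17 hours at 37 C with compound plus an EC50 level of CoCl2.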

Assay [15] deals with Cytochrome P450 2C9 (Homo sapiens) (UniProt P11712). Briefly: qHTS Assay for Inhibitors and Substrates of Cytochrome P450 2C9 (AID 883). Note: potency is the fitted concentration of half-maximal effect; nearly all actives have a fitted effect of over 60% in size. In outline: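 Signal: luciferase luminescence reporting luciferin produced by CYP2C9. Conditions: 10nM enzyme, Luciferin-H 100uM at KM, 25mM KPO4, 37C, 60 min NADPH-driven reaction. Reference: 57uM sulphaphenazole as 100% inhibition.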
For assay [16], the target named is Cytochrome P450 3A4 (Homo sapiens) (UniProt P08684). Briefly: qHTS Assay for Inhibitors and Substrates of Cytochrome P450 3A4 (AID 884). Note: potency is the fitted concentration of half-maximal effect; nearly all actives have a fitted effect of over 50% in size. In a few lines:
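20 nM human CYP3A4 with 25 uM Luciferin-PPXE (at KM) in 200 mM KPO4, preincubated 10 min with compound; NADPH regeneration started a 60 min RT reaction. Luciferin detected by luminescence, normalized to 57 uM ketoconazole as full inhibition.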

Assay [17] concerns the target Cytochrome P450 2C19 (Homo sapiens) (UniProt P33261). Briefly: qHTS Assay for Inhibitors and Substrates of Cytochrome P450 2C19 (AID 899). Note: potency is the fitted concentration of half-maximal effect; nearly all actives have a fitted effect of over 60% in size. In a few lines:
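Signal comes from luciferase acting on luciferin released by CYP2C19-mediated hydroxylation of Luciferin-H EGE, 10uM (KM). Assay mix: 5nM enzyme, 50mM KPO4; 60 min at 37C with NADPH regeneration. Data normalized against 57uM ketoconazole.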

Assay [18] has as its target Dual specificity protein kinase CLK4 (Homo sapiens) (UniProt Q9HAZ1). The experiment in a line: qHTS Assay for Inhibitors of CDC-like Kinase 4 (ADP-FP Assay) (AID 1795).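 Note: recombinant human CLK4 phosphorylating RS repeat peptide at 1 µM ATP; % is set by controls: 0 for no effect and ±100 for the full control effect; nearly all actives have a fitted effect of over 60% in size.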 In a few lines:
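Recombinant Clk4 (6.25 nM) phosphorylated 100 uM RS repeat peptide with 1 uM ATP in 25 mM Tris pH 7.5, 10 mM MgCl2, 0.5 mM EGTA, 2.5 mM DTT, 0.01% Triton X-100 for 1 h. ADP was detected by Transcreener ADP2 competitive fluorescence polarization after 30 min at room temperature.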

Sequence of Cytochrome P450 1A2 (Homo sapiens) (P05177 whole entry, looked up): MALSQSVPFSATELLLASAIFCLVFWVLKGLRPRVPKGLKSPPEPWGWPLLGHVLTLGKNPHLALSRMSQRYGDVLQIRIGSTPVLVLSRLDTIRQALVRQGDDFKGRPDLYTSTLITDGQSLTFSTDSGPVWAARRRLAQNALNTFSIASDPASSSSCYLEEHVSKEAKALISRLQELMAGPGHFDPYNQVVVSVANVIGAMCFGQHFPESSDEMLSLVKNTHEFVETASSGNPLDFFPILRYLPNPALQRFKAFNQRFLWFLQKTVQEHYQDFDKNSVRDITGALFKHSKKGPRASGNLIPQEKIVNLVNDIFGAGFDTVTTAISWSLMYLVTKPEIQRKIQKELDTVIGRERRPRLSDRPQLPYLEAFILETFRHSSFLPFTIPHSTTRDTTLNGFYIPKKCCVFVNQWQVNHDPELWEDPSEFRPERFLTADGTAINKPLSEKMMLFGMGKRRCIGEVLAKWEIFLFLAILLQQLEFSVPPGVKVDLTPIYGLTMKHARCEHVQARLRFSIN
Sequence of 3',5'-cyclic-AMP phosphodiesterase 4B (Homo sapiens) (Q07343 whole entry, looked up): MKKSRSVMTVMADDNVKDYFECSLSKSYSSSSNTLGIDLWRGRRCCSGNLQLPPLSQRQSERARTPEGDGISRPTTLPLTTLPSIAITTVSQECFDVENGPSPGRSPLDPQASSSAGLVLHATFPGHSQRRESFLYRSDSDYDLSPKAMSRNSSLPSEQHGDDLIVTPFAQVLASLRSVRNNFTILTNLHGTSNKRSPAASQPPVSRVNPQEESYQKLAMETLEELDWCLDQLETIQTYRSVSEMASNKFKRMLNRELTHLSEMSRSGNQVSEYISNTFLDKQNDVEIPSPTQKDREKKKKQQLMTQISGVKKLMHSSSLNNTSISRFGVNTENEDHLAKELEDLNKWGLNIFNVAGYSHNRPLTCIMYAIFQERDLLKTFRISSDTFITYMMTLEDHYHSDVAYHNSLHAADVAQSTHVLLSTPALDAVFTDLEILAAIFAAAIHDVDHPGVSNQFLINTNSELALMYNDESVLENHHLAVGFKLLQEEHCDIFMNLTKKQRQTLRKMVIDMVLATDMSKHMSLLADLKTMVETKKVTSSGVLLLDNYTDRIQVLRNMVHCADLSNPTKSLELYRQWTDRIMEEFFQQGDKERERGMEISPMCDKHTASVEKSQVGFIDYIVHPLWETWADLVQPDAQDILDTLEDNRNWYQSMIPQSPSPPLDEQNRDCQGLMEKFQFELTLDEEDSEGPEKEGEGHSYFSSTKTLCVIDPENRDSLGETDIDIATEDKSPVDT
Sequence of Cytochrome P450 3A4 (Homo sapiens) (P08684 whole entry, looked up): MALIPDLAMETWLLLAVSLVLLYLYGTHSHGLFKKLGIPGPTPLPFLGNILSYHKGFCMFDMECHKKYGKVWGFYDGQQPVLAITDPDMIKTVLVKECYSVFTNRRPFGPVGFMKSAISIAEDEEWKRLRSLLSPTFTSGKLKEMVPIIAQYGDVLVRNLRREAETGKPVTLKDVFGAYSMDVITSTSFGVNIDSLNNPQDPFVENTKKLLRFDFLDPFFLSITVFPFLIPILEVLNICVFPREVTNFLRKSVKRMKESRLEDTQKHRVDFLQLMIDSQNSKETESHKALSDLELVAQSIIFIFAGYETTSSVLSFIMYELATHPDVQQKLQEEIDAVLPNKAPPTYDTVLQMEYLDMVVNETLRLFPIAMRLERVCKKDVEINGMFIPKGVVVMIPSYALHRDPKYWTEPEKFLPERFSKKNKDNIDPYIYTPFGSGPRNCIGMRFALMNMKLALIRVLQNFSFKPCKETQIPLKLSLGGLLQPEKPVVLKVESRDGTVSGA
Sequence of Lysosomal acid glucosylceramidase (Homo sapiens) (P04062 whole entry, looked up): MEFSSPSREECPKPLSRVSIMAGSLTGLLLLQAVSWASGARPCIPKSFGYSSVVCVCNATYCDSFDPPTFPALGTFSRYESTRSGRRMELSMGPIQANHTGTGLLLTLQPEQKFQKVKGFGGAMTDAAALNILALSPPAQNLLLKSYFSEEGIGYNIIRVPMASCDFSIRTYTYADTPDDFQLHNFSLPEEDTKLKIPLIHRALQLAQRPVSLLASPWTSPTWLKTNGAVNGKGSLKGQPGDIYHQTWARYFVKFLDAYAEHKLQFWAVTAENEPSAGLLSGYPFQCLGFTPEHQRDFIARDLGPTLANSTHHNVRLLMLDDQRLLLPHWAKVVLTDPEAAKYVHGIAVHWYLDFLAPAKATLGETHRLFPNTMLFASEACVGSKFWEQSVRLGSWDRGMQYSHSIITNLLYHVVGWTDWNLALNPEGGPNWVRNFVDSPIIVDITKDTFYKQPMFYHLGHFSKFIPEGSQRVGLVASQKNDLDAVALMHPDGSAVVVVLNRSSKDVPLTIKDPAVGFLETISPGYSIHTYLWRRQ
Sequence of Cytochrome P450 2C19 (Homo sapiens) (P33261 whole entry, looked up): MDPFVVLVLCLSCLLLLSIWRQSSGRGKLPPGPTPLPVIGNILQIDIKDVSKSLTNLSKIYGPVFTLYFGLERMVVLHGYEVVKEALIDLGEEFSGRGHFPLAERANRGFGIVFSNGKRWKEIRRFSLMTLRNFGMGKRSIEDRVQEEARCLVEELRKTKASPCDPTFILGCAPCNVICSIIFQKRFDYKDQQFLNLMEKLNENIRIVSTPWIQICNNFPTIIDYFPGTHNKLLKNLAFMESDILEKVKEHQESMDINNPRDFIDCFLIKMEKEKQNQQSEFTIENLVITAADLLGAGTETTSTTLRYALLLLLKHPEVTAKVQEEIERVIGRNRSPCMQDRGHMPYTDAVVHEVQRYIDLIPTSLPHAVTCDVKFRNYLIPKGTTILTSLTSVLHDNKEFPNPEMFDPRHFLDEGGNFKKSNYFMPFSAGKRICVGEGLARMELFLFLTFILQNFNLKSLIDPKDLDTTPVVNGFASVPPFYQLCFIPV

Turning to `COc1ccccc1-c1nccc(NCc2cccs2)n1`, the values for the activity change, negative = inhibition in assay [1] and in [2] were 15.8% and -12.7%, respectively. In addition, the compound was classed as inactive in assay [3]. The Potency in assay [4] and in [5] was > 46 µM throughout. The Potency entry in assay [6], in assay [7] and in [8] was “inactive” in each case.
For `COc1ccc(Oc2ncc3nc(-c4cccc(C#N)c4)c(=O)n(CCC#N)c3n2)cc1`, the Potency was > 11.4 µM in assay [9], 25.1 µM (active) in assay [10], > 9.22 µM in assay [4] and > 46 µM in assay [5]. The activity change, negative = inhibition in assay [2] was 14.2%. For the same compound, the compound was classed as inactive in [3]. Besides, the Potency result in [6], in [7] and in [11] was “inactive” throughout.
On to `COc1cccc(-c2cncnc2NCCN2CCOCC2)c1`, for which the Potency in assay [10] was 15.8 µM (active); in assay [4], > 46 µM; in assay [5], > 46 µM; in assay [14], 2.51 µM (active). Further, the compound was classed as inactive in assay [3] and in assay [13]. The Potency entry in assay [6], in [12], in assay [7], in assay [8] and in assay [11] was “inactive” throughout.
`COc1ccc2[nH]cc(CCNc3ncnc4ccc(-c5cccc(C#N)c5)cc34)c2c1`: the Potency in [10] is 2.51 µM (active); in assay [4] it was > 46 µM; in assay [5], > 46 µM; in [15], 0.0631 µM (active); in assay [16], 2.51 µM (active); in assay [17], 7.94 µM (active). The figures for the Potency in [7] and in [8] were 12.6 µM (active) and 15.8 µM (active), respectively. In addition, the result in [3] and in assay [13] was inactive. In addition, the Potency result in assay [6] was “inactive”.
As to `COCCn1c(=O)c(-c2ccc(F)cc2)nc2cnc(Nc3cccc(OC)c3)nc21`, the Potency in [10] is 3.16 µM (active); in assay [4], > 9.22 µM; in assay [5], > 46 µM. For the same compound, the activity change, negative = inhibition in assay [2] is -5.01%. Besides, the outcome in assay [3] was inactive. Also, the Potency result in assay [12], in [7], in assay [18] and in assay [11] was “inactive” throughout.
Consider `COc1ccc2[nH]cc(CCNc3ncncc3-c3ccc4c(c3)OCO4)c2c1`, for which the compound was classed as inactive in assay [3]. Further, the Potency in [4] is > 46 µM; in assay [5], > 46 µM; in assay [7], 8.91 µM (active); in assay [8] it was 7.08 µM (active). Besides, the Potency entry in assay [12] and in [11] was “inactive” in each case.
As to `COCCn1c(=O)c(CCc2ccccc2)nc2cnc(N(C)C)nc21`, the Potency in [9] is > 11.4 µM; in [10], 1.26 µM (active); in [4], > 9.22 µM; in assay [5] it was > 46 µM. Also, the activity change, negative = inhibition in [1] is -26.9%; in assay [2], 3.37%. For the same compound, the compound was called inactive in [3] and in assay [13]. The Potency entry in assay [7], in assay [18] and in assay [11] was “inactive” in each case.
